# Test results as given in PubChem BioAssay AID431 (Sanford-Burnham Center for Chemical Genomics, 2006).
# The whole screen tested about 63,000 compounds, of which about 1,100 (1.7%) were called active. The entries come from a sample that favours actives as a whole. Measured potencies and affinities stand elsewhere. Unmarked numbers belong to inactive results.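 Rule for the calls: active = compounds whose percent cytotoxicity in the single-dose primary screen, scaled between solvent and toxic-drug controls, exceeds 50; inactive = the rest.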
# Test: cytotoxicity in KRAS-transformed pancreatic duct cells, primary screen, cell-based, fluorescence, HTS (AID 431);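 note: 0% = DMSO solvent wells and 100% = doxorubicin-treated wells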
# Details: HPDE-C7K KRASV12 cells, Alamar Blue viability, 48 h; at 10 µM; active compounds read high
row,SMILES,cytotoxicity
1,COC(=O)CCC(=O)Nc1sc2c(c1C#N)CCCC2,-6.7%
2,COc1ccc(OC)c(NC(=O)CN2CCC(C(=O)c3ccc(C)cc3)CC2)c1,4.8%
3,CCOC(=O)c1ccc(N2CC(O)=C(c3nc4ccccc4c(=O)[nH]3)C2=N)cc1,51.4% (active)
4,COC(=O)c1ccc(CSc2nc3c(cnn3-c3ccc(F)cc3)c(=O)[nH]2)o1,1.7%
5,CCOC(=O)C(Cc1ccccc1)NC(=O)CCc1c(C)nc2ncnn2c1C (stereo unspecified),-0.7%
6,COc1ccc(N=c2oc3cc(O)ccc3cc2C(=O)NCC2CCCO2)cc1 (stereo unspecified),-0.1%
7,COc1ccc(NS(=O)(=O)c2ccc3oc4ccccc4c3c2)cn1,35.2%
8,COc1ccc(C2C3=C(Nc4ncnn42)c2ccccc2CC3)cc1OC (stereo unspecified),50.3% (active)
9,COc1ccc(OC)c(NC(=O)CNC(=O)Cn2cnc3ccccc3c2=O)c1,2.3%
10,CCC(=O)N(CCc1ccccc1C)Cc1cc2cc3c(cc2[nH]c1=O)OCO3,-20.6%
11,O=C(NCc1ccco1)c1sc(=S)n2c1[nH]c(=O)c1ccccc12,81.4% (active)
12,CCc1nnc(NC(=O)CSc2nc3c(cc2C#N)CCC3)s1,33.4%
13,Cc1n[nH]c(C)c1S(=O)(=O)N1CCCC(C(=O)NC2CCCCC2)C1 (stereo unspecified),-3.4%
14,CCOC(=O)C1CCN(C(=O)COc2ccc(Br)cc2)CC1,6.3%
15,COc1ccc(CCNS(=O)(=O)c2cccc(F)c2)cc1OC,-5.1%
16,O=C(NC1CCCC1)C1C2C=CC3(CN(Cc4cccs4)C(=O)C13)O2 (stereo unspecified),3.8%
17,c1ccc(-c2cc(-c3nn4c(-c5ccco5)nnc4s3)c3ccccc3n2)cc1,51.3% (active)
18,O=C(CN1C(=O)NC2(CCCc3ccccc32)C1=O)N1CCc2ccccc2C1 (stereo unspecified),-21.3%
19,COc1ccc(OC)c(NS(=O)(=O)c2ccc(N3CCCC3=O)cc2)c1,79.5% (active)
20,Cc1cccc(-n2c(C)nc3c(cnn3-c3ccc(F)cc3)c2=O)c1,-11.2%
21,CCOc1ncccc1C(=O)OCC(=O)c1ccc[nH]1,2.7%
22,CCOC(=O)c1c(N)n[nH]c1-c1ccc(OC)cc1,6.6%
23,CCOC(=O)COc1ccc2nsnc2c1Cl,2.6%
24,COc1ccccc1-c1cc(C(=O)Nc2cc(C)on2)no1,6.8%
25,CCc1nc(OCCN(C)C)c2oc3ccccc3c2n1,-2.7%
26,CCCCCC(=O)N(CN1C(=O)CCC1=O)c1ccccc1,-8.7%
